TDP1 cell CPT = qHTS for Inhibitors of human tyrosyl-DNA phosphodiesterase 1 (TDP1): qHTS in cells in presence of CPT; chicken DT40 Tdp1-/-;hTDP1 cells + 20 nM CPT, ATP luminescence, 48 h; Potency, µM (top dose mostly 46.2 µM), inactives show at the highest dose activity change, negative = growth inhibition, actives largely listed as inhibitors; actives 12% (n = 420,000); also: nearly all actives have a fitted effect of over 55% in size
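Cell growth measured by CellTiter-Glo luminescence after a minimum 48 h, 37 C compound exposure with 20 nM CPT in Tdp1-knockout DT40 cells stably expressing hTDP1, seeded 400/well; qHTS titration format.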
TDP1 inh = qHTS Assay for Inhibitors of Tyrosyl-DNA Phosphodiesterase (TDP1); Tyrosyl-DNA phosphodiesterase 1 (Homo sapiens), Q9NUW8; recombinant TDP1, AlphaScreen DNA substrate cleavage; Potency, µM (series often up to 130 µM), without a hit: at the highest dose activity change, negative = inhibition, actives largely listed as inhibitors; actives 0.28% (n = 350,000); AID 485290, 2010; also: nearly all actives have a fitted effect of over 40% in size
Target sequence (Q9NUW8 whole entry, looked up): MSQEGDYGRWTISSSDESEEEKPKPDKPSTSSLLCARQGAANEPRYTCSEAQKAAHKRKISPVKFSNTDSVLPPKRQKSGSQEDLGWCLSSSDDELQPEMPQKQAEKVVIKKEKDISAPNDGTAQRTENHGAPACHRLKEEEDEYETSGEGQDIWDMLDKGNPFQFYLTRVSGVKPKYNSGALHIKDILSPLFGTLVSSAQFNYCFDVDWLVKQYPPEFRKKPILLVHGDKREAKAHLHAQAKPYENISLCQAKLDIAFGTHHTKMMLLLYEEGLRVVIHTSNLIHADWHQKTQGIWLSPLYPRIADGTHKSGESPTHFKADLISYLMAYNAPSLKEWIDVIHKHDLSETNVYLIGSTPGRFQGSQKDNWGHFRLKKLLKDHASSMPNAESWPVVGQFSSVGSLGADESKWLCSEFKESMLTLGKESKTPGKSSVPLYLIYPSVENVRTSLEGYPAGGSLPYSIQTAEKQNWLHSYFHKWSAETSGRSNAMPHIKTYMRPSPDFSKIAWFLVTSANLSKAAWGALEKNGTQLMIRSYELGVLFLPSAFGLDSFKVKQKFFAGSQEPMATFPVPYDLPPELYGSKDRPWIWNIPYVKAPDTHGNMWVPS
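Enzyme-compound mixtures sat 15 min at room temperature, followed by a 5 min reaction with 15 nM final substrate and 10 min with AlphaScreen beads. Recombinant human Tdp1 was used at 1 nM final.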
DT40 TDP1 no CPT = qHTS for Inhibitors of human tyrosyl-DNA phosphodiesterase 1 (TDP1): qHTS in cells in absence of CPT; DT40 Tdp1-/- hTDP1 cells, no CPT, ATP luminescence, 48 h; Potency, µM (top dose mostly 46.2 µM), without a hit: at the top dose activity change, negative = growth inhibition, usual class: inhibitors; actives 15% (n = 420,000); also: nearly all actives have a fitted effect of over 55% in size
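Compound effects on proliferation are scored in DT40 Tdp1-/-;hTDP1 cells in the absence of CPT. ATP levels (CellTiter-Glo luminescence) are recorded after a ≥48 hr, 37 °C incubation.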
Gal4-VP16 FLuc = VP16 counterscreen qHTS for inhibitors of ROR gamma transcriptional activity | Potency, µM (doses to about 53.6 µM), for inactives: top-dose activity, negative = inhibition, actives largely listed as inhibitors | actives 3.5% (n = 310,000) | AID 2546, 2010 | Drosophila S2 Gal4-VP16 UAS-luciferase, luminescence, 20 h;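 also: Gal4-VP16 expression switched on by copper sulfate through the metallothionein promoter; nearly all actives have a fitted effect of over 50% in size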
RORg inh = qHTS for inhibitors of ROR gamma transcriptional activity. actives 5.4% (n = 310,000). Potency, µM (titrated, usually from 53.6 µM), without a hit: top-dose activity change, negative = inhibition, hits mostly inhibitors. Drosophila S2 Gal4-RORgamma UAS-luciferase reporter, 20 h; also: nearly all actives have a fitted effect of over 60% in size
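Schneider cells (Drosophila), stable Gal4 DBD–ROR gamma + UAS-luc; 1 hr cmpd preincubation; Cu2+ induction 700 uM final; 20 hr ambient; luminescence.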
Active calls of the source: *; u = inconclusive; x = no result shown; [ ] = another dose, or the depositor's remark. A selection: hits, their analogues and other compounds. The true share with any hit is near 19%. Calls follow the shape of the dose curve; as a rule, active = well fitted curve in the direction sought with a large enough effect; inconclusive = small, poorly fitted or top-dose-only effect, or another doubt; inactive = no such curve, though single readings can be large; an effect the other way counts as inactive or inconclusive. % is scaled to controls: 0 for no effect and ±100 for the full control effect; potency is read from the fitted curve at half-maximal effect.

SMILES	TDP1 cell CPT	TDP1 inh	DT40 TDP1 no CPT	Gal4-VP16 FLuc	RORg inh
CCCCCCCNC(=O)C1(CC2CC(c3ccc(Cl)cc3)=NO2)CCN(C(=O)OC(C)(C)C)CC1 (stereo not given)	u	x	21µM*	2%	38%
CCOc1ccc(NC(=O)CSc2oc(-c3ccco3)nc2S(=O)(=O)c2ccccc2)cc1	u	6%	u	x	x
COc1ccc(NC(=S)Nc2ccccc2)c(OC)c1	u	4%	-23%	u	13µM*
COC(=O)C1=C(CS(=O)(=O)c2ccc(C)cc2)NC(=O)NC1c1ccc(OC)c(OC)c1 (stereo not given)	8%	1%	3%	-1%	2%
CC(C)(C)C(=O)c1c(N)[nH]c(C(=O)c2ccccc2)c1-c1ccc(C(F)(F)F)cc1	u	x	23µM*	x	x
O=c1[nH]c2cc([N+](=O)[O-])cc([N+](=O)[O-])c2[nH]c1=O	x	10%	x	-3%	-10%
Cc1ccc(C(C)C)c(OCc2nnc(SCC(=O)Nc3ncc(C)s3)n2C)c1	18µM*	3%	u	u	-27%
CCOC(=O)c1nn(-c2ccccc2)c(=O)c2c(N)scc12	8.2µM*	4%	15µM*	4%	6%
COc1ccc(NS(=O)(=O)c2cccc(C(=O)N/N=C/c3cn(-c4ccccc4)nc3-c3ccccc3)c2)cc1	16µM*	5%	u	2%	u
CCCCCc1c(-c2cccc(OC)c2)ncn1CCc1ccccc1OC	8.2µM*	x	7.3µM*	x	x
Cc1cc(-c2cc(N)n(-c3ccccc3)n2)c(C)n1C1CCCC1	29µM*	5%	u	25%	20%
COc1ccc(OC)c(NC(=O)C2=C(C)C(=O)OC23CCCCCC3)c1	u	1%	u	x	x
C=CCn1c(COc2ccccc2F)nnc1SCC(=O)c1c[nH]c2ccccc12	26µM*	5%	23µM*	u	69%
CN(C)CCCN(C(=O)CCOc1ccccc1)c1nc2c(F)cccc2s1	5.8µM*	3%	4.6µM*	-30%	8.9µM*
NN/C(=C\[N+](=O)[O-])Nc1ccc(Cl)cc1	u	8%	u	-12%	u
CC(=O)c1ccc(NC(=O)c2nc3ccccc3nc2N2CCCCC2)cc1	u	10%	u	x	x
COc1cccc(Cn2c(=O)c(C)nc3cnc(OCc4ccccc4)nc32)c1	-23%	x	18µM*	-7%	-7%
COc1cccc(-c2cnc3c(NC=O)cc(-c4ccc(S(C)(=O)=O)cc4)cn23)c1	18µM*	x	16µM*	x	x
COc1ccc(C2c3c(n(C)c4ccccc34)C(=O)N2CC(=O)Nc2ccccc2Cl)cc1 (stereo not given)	u	8%	26µM*	x	x
COc1cc(/C=C(\NC(C)=O)C(=O)NC(C)(C)CC(C)(C)C)ccc1OC(C)=O	-16%	1%	-12%	-7%	12%
Cc1ccc(NC(=O)CNc2cc(S(=O)(=O)N3CCOCC3)ccc2NCC2CCCO2)cc1F (stereo not given)	u	7%	u	10%	u
O=C(Cn1cnc2c(nnn2-c2ccccc2)c1=O)NCc1ccco1	0%	1%	-3%	-6%	-3%
Cc1ccc(C)c(N2N=C(C(=O)OCc3nnc(-c4ccccc4)o3)CCC2=O)c1	-5%	x	2%	x	x
Cc1ccccc1Cn1c2ccccc2c2cnn(CC(=O)NC(C)CCc3ccccc3)c(=O)c21 (stereo not given)	9.2µM*	0%	9.2µM*	x	x
COc1ccc(C2c3ccc4ccccc4c3Oc3ncn(CCO)c(=N)c32)cc1OC (stereo not given)	23µM*	x	21µM*	-20%	u
SMILES	TDP1 cell CPT	TDP1 inh	DT40 TDP1 no CPT	Gal4-VP16 FLuc	RORg inh
COc1ccc(NC(=O)CSCC(=O)Nc2ccccc2N2CCCC2)cc1	-21%	x	-25%	x	x
CCN(CC)c1ccc(N)cc1	1.8µM*	12%	1.6µM*	u	-37%
OC[C@H]1OC([S-])[C@H](O)[C@@H](O)[C@@H]1O.[Au+] (stereo not given in full)	24µM*	x	-86%	x	x
CCOc1ccc(CCNC(=O)CCc2c(C)nc3cc(-c4ccccc4OC)nn3c2C)cc1	u	1%	15µM*	x	x
O=C(CSc1cccc[n+]1[O-])Nc1cc([N+](=O)[O-])ccc1Cl	3%	5%	-3%	-8%	-17%
Cc1cc(C)cc(C(=O)Nc2nnc3n2CCS3)c1	u	1%	u	x	x
O=C(Nc1ccccc1OC(=O)c1ccccc1)c1ccccc1	u	x	29µM*	x	x
CCOC(=O)c1sc(=S)n(-c2ccccc2)c1SC	-18%	7%	-23%	-15%	-39%
COc1ccc(C(=O)NC(=O)Nc2cc(C)ccn2)cc1	-20%	3%	-26%	0.18µM*	0.04µM*
CCOc1ccccc1N1CCN(CC(=O)Nc2ccccc2C(=O)NC2CC2)CC1	21µM*	0%[56.1 µM]	16µM*	x	x
COc1cccc(NC(=O)CSc2nnc(C)s2)c1	-1%	2%	1%	0%	14%
Cc1cccc(N2CCN(C(=O)c3ccccc3SCC(=O)N3CCCC3)CC2)c1C	9.2µM*	4%[56.1 µM]	13µM*	x	x
Cc1ccc(/C=C/c2onc(C)c2S(=O)(=O)N2CCC(C(=O)Nc3ccc(OC(F)(F)F)cc3)CC2)cc1	12µM*	1%	13µM*	x	x
NC(=O)CCCc1nc(-c2ccccc2)no1	9%	5%	-6%	-14%	-1%
CCN(C(=O)CN1C(=O)NC2(CCCc3ccccc32)C1=O)c1ccc(F)cc1 (stereo not given)	u	0%	16µM*	x	x
